Results published in the supplement of paper PMC10127200.
Several values for one entry are separate records, joined by “and”; a condition that tells them apart may be missing. Equal entries are not always repeated. Structures can show the parent of a compound that is named as a salt.

Tests used:
Assay in all cases: Euclidean distance of Cell Painting phenotypic profile (signed KS, 77 features) to DMSO centroid (dimensionless distance); 5 or 10 uM (library dependent); higher = stronger phenotypic change vs DMSO (phenoactivity)
Details in all cases: 48 h
786-O = system: 786-O
Method in brief: (§1)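 Harmony extracted 77 features from 20X confocal images (9 fields/well) of stained cells, scoring each as a signed Kolmogorov-Smirnov statistic against same-plate vehicle wells. The cells, five cancer lines and a healthy fibroblast line, had received library compounds for 48 h at 10 or 5 uM depending on library, with 0.1% DMSO final. Phenoactivity is the Euclidean distance from each plate-position-corrected, correlation-weighted, top-dose replicate-averaged profile to the median vehicle profile.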

A549 = system: A549
Method in brief: as §1

DU145 = system: DU145
Method in brief: as §1

FB = system: FB
Method in brief: as §1

HEPG2 = system: HEPG2
Method in brief: as §1

OVCAR4 = system: OVCAR4
Method in brief: as §1

Compound | Euclidean distance (786-O) | Euclidean distance (A549) | Euclidean distance (DU145) | Euclidean distance (FB) | Euclidean distance (HEPG2) | Euclidean distance (OVCAR4)
Nc1ccc(S(=O)(=O)Nc2ncccn2)cc1 [Sulfadiazine] | 1.39 | 0.735 | 1.5 | 1.03 | 2.25 | 1.43
Nc1ncn([C@@H]2O[C@H](CO)[C@@H](O)[C@H]2O)c(=O)n1 [Azacitidine] | 1.87 | 1.89 | 1.92 | 2.79 | 1.69 | 1.33
N[C@@H](Cc1c[nH]c2ccc(O)cc12)C(=O)O [5-hydroxytryptophan (5-HTP)] | 1.11 | 0.965 | 0.903 | 0.927 | 0.404 | 0.744
CC(=O)O[C@]1(C(C)=O)CC[C@H]2[C@@H]3C=C(Cl)C4=CC(=O)[C@@H]5C[C@@H]5[C@]4(C)[C@H]3CC[C@@]21C [Cyproterone Acetate] | 1.3 | 0.841 | 0.95 | 0.862 | 1.95 | 0.974
Cn1c(Nc2ccc(C(F)(F)F)cc2)nc2cc(Oc3ccnc(-c4ncc(C(F)(F)F)[nH]4)c3)ccc21 | 1.98 | 1.97 | 1.46 | 3.86 | 1.24 | 1.5
CO[C@@H](C)Cn1c(=O)n(C)c2cnc3ccc(-c4cncc(C(C)(C)O)c4)cc3c21 | 3.52 | 4.06 | 2.18 | 4.79 | 2.61 | 3.29
CN(C)CCCN1c2ccccc2Sc2ccccc21 [Promazine hydrochloride] | 1.46 | 0.965 | 2.09 | 1.9 | 2.01 | 1.58
CC[C@H](C)[C@@H]1NC(=O)[C@H](Cc2ccc(O)cc2)NC(=O)[C@@H](N)CSSC[C@@H](C(=O)N2CCC[C@H]2C(=O)N[C@@H](CC(C)C)C(=O)NCC(N)=O)NC(=O)[C@H](CC(N)=O)NC(=O)[C@H](CCC(N)=O)NC1=O [Oxytocin (Syntocinon)] | 1.83 | 1.77 | 0.912 | 1.41 | 0.745 | 0.928
Nc1nc2n[nH]nc2c(=O)[nH]1 [Azaguanine-8] | 1.55 | 0.834 | 0.699 | 1.27 | 1.17 | 0.737
OC[C@H]1O[C@@H](Oc2cc(O)cc(/C=C/c3ccc(O)cc3)c2)[C@H](O)[C@@H](O)[C@@H]1O [Polydatin] | 1.21 | 2.03 | 1.22 | 0.978 | 0.886 | 1.3
Cc1csc(-c2nnc(Nc3ccc(Oc4ncccc4-c4ccnc(N)n4)cc3)c3ccccc23)c1 | 3.06 | 3.22 | 2.83 | 2.44 | 2.61 | 3.01
NC(=O)N[C@@H](CCC(=O)O)C(=O)O [Carglumic Acid] | 1.22 | 0.653 | 0.949 | 1.06 | 0.389 | 0.68
CC(C)Cc1ccc(C(C)C(=O)OCc2ccccn2)cc1 (stereo not drawn) [Ibuprofen piconol] | 1.39 | 0.595 | 0.983 | 0.788 | 0.518 | 1.2
O=C1CN(/N=C/c2ccc(-c3ccc([N+](=O)[O-])cc3)o2)C(=O)N1 [Dantrolene sodium hemiheptahydrate] | 0.731 | 0.894 | 1.67 | 1.21 | 0.638 | 1.31
COc1cc(/C=C/C(=O)O)ccc1O [Ferulic Acid] | 0.857 | 0.966 | 0.806 | 0.925 | 0.541 | 1.73
O=C(Nc1ccncc1)c1cc([N+](=O)[O-])ccc1Cl | 1.2 | 0.794 | 2.19 | 0.879 | 1.09 | 2.04
COc1c(N2CCNC(C)C2)c(F)cc2c(=O)c(C(=O)O)cn(C3CC3)c12 (stereo not drawn) [Gatifloxacin] | 0.648 | 0.598 | 0.774 | 0.851 | 0.876 | 1.07
Cc1ccc(Cl)cc1N(CC(=O)Nc1c(F)cccc1F)S(C)(=O)=O | 0.896 | 1.9 | 0.886 | 0.614 | 0.565 | 0.763
CN(C)CCCN1c2ccccc2Sc2ccc(C(F)(F)F)cc21 [Triflupromazine hydrochloride] | 1.77 | 1.63 | 1.6 | 2.36 | 1.76 | 1.47
CCCCC(CC)CN1CN(CC(CC)CCCC)CC(C)(N)C1 (stereo not drawn) [Hexetidine] | 0.942 | 4.33 | 6.71 | 2.79 | 0.954 | 5.33
CN(c1ncccc1CNc1nc(Nc2ccc3c(c2)CC(=O)N3)ncc1C(F)(F)F)S(C)(=O)=O | 1.25 and 2.75 | 3.05 and 1.62 | 2.34 and 1.3 | 3.61 and 1.66 | 2.58 and 1.31 | 3.25 and 1.45
Cc1ccc(S(=O)(=O)NC(=O)NN2CC3CCCC3C2)cc1 (stereo not drawn) [Gliclazide] | 1.36 | 0.771 | 1.24 | 1.14 | 1.07 | 1.65
CC1=C[C@H](O)CC(C)(C)[C@H]1/C=C/C(C)=C/C=C/C(C)=C/C=C/C=C(C)/C=C/C=C(C)/C=C/C1=C(C)C[C@@H](O)CC1(C)C [lutein] | 0.901 | 0.452 | 1.78 | 0.947 | 1.18 | 1
